# Screens from PubChem BioAssay.
# In the library only some 7.8% were active in any assay of this set; here they are far more common.
# FLuc inh: qHTS Assay for Inhibitors of Firefly Luciferase; AID 411, 2009; 72,000 compounds, 2.2% hits; Potency, µM (titrated, usually from 57.1 µM), for the others: at the top dose activity change, negative = inhibition, actives largely listed as inhibitors; Luciferin 4-monooxygenase (Photinus pyralis), P08659; purified firefly luciferase, luminescence, 8 min; note: % is set by controls: 0 for no effect and ±100 for the full control effect; nearly all actives have a fitted effect of over 40% in size
#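 Titration-based qHTS; buffer 50 mM imidazole pH 7.2, 50 mM KCl, 7 mM MgCl2, 10 uM ATP, 0.01% Tween 20, 0.05% BSA; luciferase/luciferin detector mix added after compound; 8 min, ambient; luminescence.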
# TSHR agonist: qHTS Assay for Agonists of the Thyroid Stimulating Hormone Receptor | Potency, µM (series often up to 57.1 µM), without a hit: at the highest dose activation, usual class: activators | Thyrotropin receptor (Homo sapiens), P16473 | 73,000 compounds, 0.48% hits | AID 926, 2007 | HEK293-CNG-TSHR cells (CNG channel as cAMP sensor), membrane potential dye, cAMP; active = well fitted activation curve with a large enough effect in the main read-out, with a control signal flat, not every such curve was filed as active; inconclusive = small, poorly fitted or top-dose-only effect, or a change in a side signal; inactive = no such curve, though single readings can be large or run the other way; % of control where 0% means no effect;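 note: the control signal comes from parental cells without the receptor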
# Target sequence (P16473 whole entry, looked up): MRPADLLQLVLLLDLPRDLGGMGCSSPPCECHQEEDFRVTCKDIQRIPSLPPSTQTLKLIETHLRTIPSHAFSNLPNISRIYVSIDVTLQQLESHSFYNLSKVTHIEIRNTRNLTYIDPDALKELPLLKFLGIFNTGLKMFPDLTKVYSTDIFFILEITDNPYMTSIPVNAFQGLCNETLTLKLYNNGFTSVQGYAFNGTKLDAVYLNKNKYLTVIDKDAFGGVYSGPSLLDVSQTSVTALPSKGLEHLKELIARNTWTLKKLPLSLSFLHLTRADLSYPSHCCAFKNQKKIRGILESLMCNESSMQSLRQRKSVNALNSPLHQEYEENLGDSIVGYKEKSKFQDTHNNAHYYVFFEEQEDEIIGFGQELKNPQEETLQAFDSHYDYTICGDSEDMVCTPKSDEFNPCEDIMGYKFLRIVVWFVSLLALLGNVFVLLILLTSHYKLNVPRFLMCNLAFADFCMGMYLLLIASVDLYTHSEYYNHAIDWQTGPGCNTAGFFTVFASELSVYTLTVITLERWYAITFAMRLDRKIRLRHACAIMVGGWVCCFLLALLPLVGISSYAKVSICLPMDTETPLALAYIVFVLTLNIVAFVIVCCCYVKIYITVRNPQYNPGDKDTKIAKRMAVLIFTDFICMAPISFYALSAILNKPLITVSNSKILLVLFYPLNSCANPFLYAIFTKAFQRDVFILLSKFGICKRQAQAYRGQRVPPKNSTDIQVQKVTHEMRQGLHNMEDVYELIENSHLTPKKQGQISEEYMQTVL
#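 HEK 293 cells stably expressing TSHR and a modified CNG channel, with CNG-only parental cells as counterscreen, were preloaded 60 min at room temperature with membrane potential dye containing 100 uM RO 20-1724. Compound exposure was 30 min, and depolarization was read as fluorescence at 590 nm.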
# Bst PK mod: Pyruvate Kinase; purified pyruvate kinase, luminescence ATP production; ribose 5-phosphate activator present at AC10; Potency, µM; 51,000 compounds, 1.2% hits; AID 361, 2006; in the data active = potency below about 11 µM; inconclusive = mostly about 12 µM to 25 µM;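 the screen sought inhibitors and activators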;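 note: scaled between full activation by ribose 5 phosphate and full inhibition by luteolin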
# Tau fil binding: qHTS Assay for Tau Filament Binding; Microtubule-associated protein tau (Homo sapiens), P10636; recombinant tau filaments, thioflavin S fluorescence, 15 h; filaments grown with octadecylsulfate alongside compound; Potency, µM (series often up to 57.1 µM), for the others: top-dose activity change, negative = inhibition; 71,000 compounds, 2% hits;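 note: % is set by controls: 0 for no effect and ±100 for the full control effect; actives lower thioflavin S fluorescence by blocking filaments or displacing dye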
#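 Tau 2 uM in ThS buffer dispensed; compound added; 60 uM ODS added (finals 1 uM tau, 30 uM ODS); 15 h 37 C; fluor ex450/em510.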
# HEK293 cAMP ctrl: qHTS Assay for Agonists of the Thyroid Stimulating Hormone Receptor: Activators of Intracellular cAMP Concentrations in Parental HEK 293. parental HEK293 CNG cAMP sensor, membrane potential fluorescence. Potency, µM (top dose mostly 57.1 µM), for the others: at the highest dose activation, usual class: activators. 73,000 compounds, 2.5% hits. AID 938, 2007; note: % of control where 0% means no effect; nearly all actives have a fitted effect of over 55% in size
#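 Parental HEK 293 cells stably expressing a cAMP-gated CNG channel were loaded with membrane potential dye containing 100 uM RO 20-1724 for 60 min. Compound added for 30 min; depolarization read as fluorescence intensity at 590 nm.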
# 15-hLO inh: qHTS Assay for Inhibitors of 15-hLO (15-human lipoxygenase) | 74,000 compounds, 1.4% hits | AID 887, 2007 | Potency, µM (highest dose often 57.1 µM), without a hit: at the top dose activity change, negative = inhibition, actives largely listed as inhibitors | purified 15hLO-1, xylenol orange hydroperoxide absorbance | Polyunsaturated fatty acid lipoxygenase ALOX15 (Homo sapiens), P16050; note: % is set by controls: 0 for no effect and ±100 for the full control effect; nearly all actives have a fitted effect of over 55% in size
#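 Quantitative HTS in 25 mM Hepes pH 7.5 containing 0.01% Triton X-100: human 15hLO-1 at 40 nM, arachidonic acid at 50 uM, 6 min turnover. Product quantified via ferrous oxidation/xylenol orange, 573:405 nm absorbance ratio.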
# Numbers without * were called inactive; i = inactive; ? = inconclusive; · = no result shown; [ ] = another dose, or the depositor's remark. Unless noted, calls come from the whole dose curve; as a rule, active = well fitted curve in the direction sought with a large enough effect; inconclusive = small, poorly fitted or top-dose-only effect, or another doubt; inactive = no such curve, though single readings can be large; an effect the other way counts as inactive or inconclusive. Potency is the fitted concentration of half-maximal effect.
SMILES,FLuc inh,TSHR agonist,Bst PK mod,Tau fil binding,HEK293 cAMP ctrl,15-hLO inh
CC(=O)Nc1ccc(N2CCN(C(C)=O)CC2)cc1,0.6%,-3.0%,>57,-1.5%,21.5%,1.2%
Cc1ccc(C2NC(=O)c3c(sc4c3CCN(C)C4)N2)o1 (stereo not drawn),-12.9%,-1.4%,>11.4,i,3.6%,3.16µM*
CCc1cc(C(=O)OC)c(N2C(=O)C3C4C=CC(C4)C3C2=O)s1 (stereo not drawn),-0.7%,7.94µM*,>57,-5.8%,4.1%,-6.6%
COc1ccc(-c2cc3nc4n(c(=O)c3s2)CCOC4)cc1,2µM*,·,6.74*,·,·,·
COc1ccc(-c2cc(C(F)(F)F)nc(N3CCCCCC3)n2)cc1,2.7%,-1.1%,>57,3.0%,17.3%,-24.6%
CN1CCc2c(sc3c2C(=O)NC(c2ccccn2)N3)C1 (stereo not drawn),-1.5%,4.7%,i,i,0.8%,14.1%
Nn1c(Nc2ccccc2)nc2sc3c(c2c1=O)CCC3,20µM*,-7.1%,·,50.6%,-0.5%,-26.9%
CCc1nc(N2CCCCC2C)c2oc3ccccc3c2n1 (stereo not drawn),0.0%,?,>57,19.2%,20µM*,-18.9%
O=C(Nc1cnn(Cc2ccc(F)cc2)c1)c1cc(-c2ccc(Br)cc2)on1,0.1%,2.6%,·,82.0%,10.9%,-15.1%
CN(C/C=C\c1ccccc1)Cc1cccc2ccccc12,-2.6%[25.5 µM],?,·,-22.3%[25.6 µM],?,1.2%[25.6 µM]
O=C(CSc1nnc(-c2cccs2)n1Cc1ccco1)Nc1ccc2c(c1)OCO2,-3.3%,?,>57,20.9%,?,-10.0%
O=C(Cc1coc2cc3c(cc12)CCC3)OCc1cc(=O)n2c(n1)sc1ccccc12,-0.7%,12.1%,>57,70.8%,23.4%,20µM*
COC(=O)[C@@]1(Cc2ccccc2)[C@H]2c3cc(C(=O)N4CCCC4)n(Cc4cc(F)cc5c4OCOC5)c3C[C@H]2CN1C(=O)c1ccccc1,·,?,·,26.3%,2.51µM*,·
O=C(Cc1cccs1)Nc1nc2c(s1)CCCC2,-22.7%,-9.7%,>57,-15.8%,-2.6%,-0.9%
O=C(Nc1cccc(OC(=O)c2ccco2)c1)c1ccco1,-5.5%,27.7%,>57,10.0%,5.9%,-4.4%
NCCC[C@@H](CC(=O)N[C@@H]1CCCC[C@H]1C(=O)N[C@H](CC(=O)N[C@@H](CCC(=O)O)CC(=O)O)Cc1c[nH]c2ccccc12)NC(=O)C[C@H](Cc1ccccc1)NC(=O)[C@@H]1CCCC[C@H]1N,·,0.9%,·,-7.2%,12.8%,·
Cc1ccc(-c2noc(COc3ccccc3C)n2)cc1,-6.4%,?,·,-2.6%,25.1µM*,-3.0%
Cc1nc(N2CCOCC2)c2oc3ccccc3c2n1,-1.8%,7.9%,i,-13.0%,16.1%,-28.7%
N=C(C[C@@H](O)COc1ccccc1-c1ccccc1)N1CCCCC1,0.0%,?,·,24.7%,31.6µM*,-7.7%[25.6 µM]
Cc1cc(NC(=O)c2ccc3nc(-c4ccccc4)c(-c4ccccc4)nc3c2)no1,1.8%,12.4%,>57,4.1%,20.6%,10.7%
c1cc2c(cc1Nc1nc(-c3ccc4c(c3)OCO4)cs1)OCCO2,12.6µM*,?,?,25.1µM*,-32.2%,-29.5%
CCCCCn1c(Sc2nc3ccccc3s2)nc2c1c(=O)[nH]c(=O)n2C,2.0%,?,>57,46.7%,?,1.1%
CCC(=O)[C@@H](c1ccccc1)c1ccccn1,1.2%[11.4 µM],0.7%[11.4 µM],·,5.9%[11.4 µM],9.6%[11.4 µM],-0.4%[11.4 µM]
O=C(COc1ccccc1Cl)Nc1ccc(Cl)cn1,15.8µM*,4.9%,·,2.7%,15.3%,-17.7%
CCc1nc(N2CCCCC2)c2oc3ccccc3c2n1,-2.2%,?,i,6.1%,25.1µM*,-18.3%
Cc1ccc(-n2sc3ccccc3c2=O)cc1S(=O)(=O)N1CCCCC1,15.8µM*,-3.0%,>11.4,-11.0%,4.2%,0.501µM*
CN(C)c1ccc(-c2nc(NCCc3cnc[nH]3)c3ccccc3n2)cc1,0.794µM*,?,·,i,-69.4%,32.6%
O=c1cc(-c2ccccc2)[nH]n1-c1nc2ccccc2s1,-10.7%,-2.8%,>57,?,5.9%,57.8%
COc1ccc2nc(NC(=O)Cc3ccc(OC)c(S(=O)(=O)N4CCOCC4)c3)sc2c1,-10.1%,-4.7%[11.4 µM],>11.4,10.2%,0.9%,-11.2%
